# From ChEMBL document CHEMBL3988442, “University of Dundee, Small-Polar-MMV Screening Library” (2021)
# About 13,000 (27%) of roughly 48,000 compounds showed an effect of 50% or more. This is one part of the list.
# Tested on: Wolbachia pipientis
# Assay: Anti-Wolbachia Cell-Based Screen
# Type: functional
# Design: scale not given: in the data most compounds retested in dose-response had high values
# Settings: 5 µM
row,SMILES,Percent Effect
1,CN(Cc1ccc2c(c1)OCCO2)c1ncc(S(N)(=O)=O)s1,-17.53%
2,COc1ccc(CNC(Cc2ccsc2)c2ccc(C)cn2)c(OC)c1 (centres undefined),101.2%
3,Cc1nc(N2CCN(C(=O)C(C)(C)C)CC2)cc(-n2cnc(C)c2C)n1,-0.05678%
4,Cc1cc(C2CCCN(C(=O)c3cccnc3)C2)ccn1 (centres undefined),84.57%
5,Cc1nc(CN(C)c2nccc(C(F)(F)F)n2)cs1,-8.606%
6,O=C(O)C(F)(F)F.O=C(c1ccoc1)N1CCC2(CC1)COC(COc1ccccn1)C2 (centres undefined),19.26%
7,CC(C)(CO)Nc1cc(-c2ccncc2)ncn1,106.2%
8,CN(C)CCCN(Cc1cnn(C)c1)Cc1ccco1.O=C(O)CC(O)(CC(=O)O)C(=O)O,115.2%
9,Cc1cc(NC(=O)CNC2CCCN(c3cccnn3)C2)on1 (centres undefined),92.8%
10,CCN(C(c1cccnc1)c1cc(C)cc(C)c1)S(C)(=O)=O (centres undefined),1.72%
11,CN(Cc1cc(-c2cccnc2)no1)C(=O)c1cccn1C,-14.42%
12,CN1CCN(Cc2cnc3n2CCN(C(=O)c2ccncc2)C3)CC1,9.234%
13,NC(=O)NC(CC(=O)NCCc1ccc(F)cc1)c1ccccc1 (centres undefined),2.194%
14,CCn1nc(C)cc1C(=O)N1C[C@@H]2C[C@@H](c3nnc(C)[nH]3)O[C@@H]2C1,102%
15,Cc1ccsc1CNC(=O)c1ccc(N2CCOC2=O)cc1,25.75%
16,CS(=O)(=O)CCCSCc1ccc(Br)c(F)c1,-6.245%
17,COc1cccc(-n2cc(CN(C)Cc3ccnc(C(C)C)n3)cn2)c1,92.54%
18,Cl.O=C(NCC1CCC2(CCNCC2)CO1)c1ccno1 (centres undefined),-17.95%
19,CS(=O)(=O)N1CCC(C(=O)NCCNc2ncccn2)CC1,-2.901%
20,Cn1cc(C[C@H]2[C@H](N3CCOCC3)CCN2C(=O)c2ccoc2)cn1,-12.72%
21,Cn1cnnc1CNC(=O)C1CCCN(Cc2ccccc2)C1 (centres undefined),-10.08%
22,Cc1nc(CN2C(=O)COC3(CCN(CC4CC4)CC3)C2C)cs1.O=C(O)C(F)(F)F (centres undefined),98.79%
23,Cc1ccccc1NC(=O)NCC(C)(O)c1cccs1 (centres undefined),117.7%

row,SMILES,Percent Effect
1,COCCC(=O)NCCc1nc(N(C)C)ncc1-c1ccncc1,140.1%
2,CC(C)(C)c1n[nH]c(C2CN(C(=O)c3cc(C4CC4)[nH]n3)CCO2)n1 (centres undefined),116%
3,CCn1ccc(CN(C)C(=O)CSc2nnc(N)s2)n1,5.02%
4,O=C(NC1CCCC1)C1Cc2nc(-c3ccsc3)sc2N1CC1CC1 (centres undefined),63.55%
5,CC(C)C(C)NC(=O)Nc1ccc(F)c(C(N)=O)c1 (centres undefined),114.2%
6,Cc1cccc(COC[C@@H]2CC[C@H]3[C@H](CCN3Cc3ccco3)O2)n1.O=C(O)C(F)(F)F.O=C(O)C(F)(F)F,-8.217%
7,CC(O)CCN(C)c1nc2ccccc2c(=O)[nH]1 (centres undefined),20.77%
8,Cc1noc(C)c1C(=O)NCc1cc[nH]n1,-8.617%
9,Cc1nc(C2CCCC2)sc1C(N)=O,-5.82%
10,N#Cc1ccc(N2CCC(c3nccn3Cc3cscn3)CC2)nc1,4.95%
11,Cc1n[nH]c(C)c1C1CCCN1C(=O)c1cc(Br)c[nH]1 (centres undefined),3.439%
12,CN(C)c1ncnc2c1CCN(c1cccc(F)c1)CC2,-12.67%
13,CNC(=O)COc1cccc(CNCc2c(C)noc2C)c1,-88.14%
14,CN1CCN2C[C@@H](NC(=O)c3nc4ccccc4[nH]3)C[C@H]2C1,10.91%
15,CNc1nc(C)c(C(=O)N2CCCCC2CCN2CCOCC2)s1 (centres undefined),-13.11%
16,CC(C)c1nnc(CN(C)C(c2ccccc2)c2ccc(F)cc2)o1 (centres undefined),6.032%
17,Cc1n[nH]c(-c2ccc(NC(=O)C(C)N3CCN(C)CC3)cc2)n1 (centres undefined),0.753%
18,O=C(CCc1cccs1)NCC1CCCN1c1cccnn1 (centres undefined),-0.2437%
19,Cc1cc(N2CCOC(C)(C(=O)N(C)C)C2)ncn1 (centres undefined),147.4%
20,CC1(C)CC(N(Cc2ccccc2)Cc2c[nH]cn2)CC(C)(C)N1.O=C(O)CC(O)(CC(=O)O)C(=O)O,113.6%
21,CCn1c(C)nnc1SCCNc1nc(C)nc2c1cnn2C,-4.457%
22,O=c1cc(N2CCCC2)cnn1Cc1noc(C2CCCO2)n1 (centres undefined),-13.05%
23,Cc1cc(F)ccc1OC1(C(=O)O)CCN(Cc2ccncc2)CC1,7.519%

row,SMILES,Percent Effect
1,Cc1cc(C(F)F)nn1C(C)C(=O)NCc1ncc[nH]1 (centres undefined),132.9%
2,CC(C(=O)NC1CCCC1)S(=O)(=O)Cc1noc(C(C)(C)C)n1 (centres undefined),6.849%
3,Cc1nc2ncc3c(=O)n(C)ccc3n2n1,126.9%
4,COc1ccccc1C(C)CC(=O)N1CCN(S(N)(=O)=O)CC1 (centres undefined),6.973%
5,Cc1nc(NCc2noc(C3CCCO3)n2)c2sccc2n1 (centres undefined),146.8%
6,CNS(=O)(=O)CC(=O)N(C1CCCC1)C1CC1,-5.548%
7,Cc1noc([C@]23COC[C@H]2CN(S(=O)(=O)N(C)C)C3)n1,-12.17%
8,NC(=O)NC(CC(=O)NCCc1cccc(F)c1)c1cccs1 (centres undefined),2.392%
9,c1ccc(CCN2CCCC(c3noc(C4CC4)n3)C2)cc1 (centres undefined),-7.15%
10,Cc1ncccc1OC1(C(=O)NCCc2ccccn2)CCNCC1,-3.101%
11,CN(C)c1ncc(-c2cncn2CCc2ccc3c(c2)OCCO3)cn1.Cl,96.16%
12,CN1CC(=O)N(c2ccccc2)CC12CCN(CC1CC1)C2.O=C(O)C(F)(F)F.O=C(O)C(F)(F)F (centres undefined),-12.9%
13,Cc1cc(C)n(CC2CCCCN2CC(=O)Nc2nccs2)n1 (centres undefined),-11.15%
14,Cc1nc(N2C[C@@H](CN3CCCN(C)CC3)[C@@H](CO)C2)c2ccsc2n1,13.06%
15,Cc1noc(C2CCCN(C(=O)c3cccc(Cl)c3)C2)n1 (centres undefined),-10.95%
16,CC(C)N(C)[C@@H]1CCN(C(=O)c2ccc[nH]2)[C@H]1Cc1cnn(C)c1,-2.599%
17,CC(C(=O)NCC1CCCCC1)S(=O)(=O)Cc1csc(-c2cccs2)n1 (centres undefined),-22.28%
18,CCc1cc(N[C@H](C(N)=O)C(C)C)n2nc(C)c(C)c2n1,-4.879%
19,O=C(CNC(=O)c1c(F)cccc1Cl)Nc1ccc(F)cn1,-31.04%
20,CN1CCC(N2CCOC[C@H](OCC(=O)N(C)C)C2)CC1,-7.154%
21,O=C(NCC1(CO)CC1)c1ccccc1C(F)(F)F,10.7%
22,O=C(C1CCOCC1)N1CC[C@H](O)[C@@H]1Cc1cccnc1,108.8%
23,Nc1nccnc1CC1CCCN(Cc2cccc3[nH]ccc23)C1 (centres undefined),126.9%

row,SMILES,Percent Effect
1,COCCCN(C)S(=O)(=O)c1ccc(Cl)cc1C#N,-9.182%
2,CC(C)CN1CCCC1c1ccc(C(=O)Nc2cccnc2)s1 (centres undefined),20.92%
3,c1ccc(-c2ncc(CNC3CCc4ncnn4C3)cn2)cc1 (centres undefined),5.444%
4,COc1ccccc1Oc1ncccc1CNC(=O)[C@H](N)CC(C)(C)C,-16.84%
5,CC(=O)N(C)Cc1ccccc1NCc1c(C)noc1C,25.91%
6,CCCn1cc(C(=O)NC2CCN(CC(=O)NC3CC3)CC2)c(C)n1,-20.41%
7,CC(=O)N1CCC(N2C[C@@H](F)[C@@H](OCc3nc4ncccc4[nH]3)C2)CC1,-11.9%
8,CCC(C)(CC(=O)OC)NC(=O)c1cccc(F)c1F (centres undefined),0.5787%
9,CC(C)(C)n1cc(C(=O)N2CCN(Cc3ccccc3F)CC2)cn1,-9.517%
10,O=C(NCc1ccc2c(c1)CCCO2)c1cn2c(n1)CNCC2,-2.912%
11,COCCN(Cc1cnn(C)c1)C(=O)C1COc2c(cccc2OC)C1 (centres undefined),-6.746%
12,Cc1nnc(CN(Cc2ccccc2Br)C2CC2)o1,-0.8138%
13,CC(=O)NCC(=O)N(CCc1ccccc1)C1CCOC1 (centres undefined),3.358%
14,CCN1CCN(C)C2(CCN(Cc3ccsc3)CC2)C1=O.O=C(O)C(F)(F)F.O=C(O)C(F)(F)F,94.35%
15,O=C(O)C(F)(F)F.O=C(c1cc[nH]n1)N1CCC(F)(F)C2(CCN(c3ccccn3)C2)C1 (centres undefined),-20.89%
16,Cc1cccc(C)c1NCc1noc(C2CC2)n1,-19.13%
17,CCc1nccn1C1CCCN(C(=O)CCCc2ccccn2)C1 (centres undefined),115.4%
18,CC(C)c1nc(CN2CCCC(O)C2)cs1 (centres undefined),12.3%
19,CC(C)(C)C1CCC(NCCN2CCOCC2)CC1 (centres undefined),-13.34%
20,Cc1ncsc1CN1Cc2cnn(C)c2C(COCC2CC2)C1.O=C(O)C(F)(F)F.O=C(O)C(F)(F)F (centres undefined),-6.117%
21,N#Cc1ccccc1C(=O)N1CCC2(CC(=O)NC2=O)C1 (centres undefined),-23.72%
22,Cc1ccc(CC(=O)NCCCNS(C)(=O)=O)cc1,4.317%
23,Cc1ccc2nc(C)c(C)c(C(=O)NCCCn3ccnn3)c2c1,-15.24%

row,SMILES,Percent Effect
1,COC[C@@]12CCO[C@@H]1CCN(C(=O)Cc1ccccc1F)C2,7.252%
2,O=C(COc1cccc(F)c1)N1C[C@@H](CN2CCCC2)C[C@H](CO)C1,-0.02776%
3,CCN(CC(=O)NC)C(=O)c1csc(Cc2ccccc2)n1,-20.14%
4,CCc1ncnc(N2CCOCC2C(N)=O)c1F (centres undefined),114.1%
5,COc1cc(-c2noc(C(CC(C)C)N3CCCCC3=O)n2)ccn1 (centres undefined),-8.352%
6,COCCNC(=O)[C@H]1C[C@@H]2CCN(Cc3nccs3)C[C@H]2O1.O=C(O)C(F)(F)F,2.995%
7,CC(CO)NC(=O)c1ccc2[nH]/c(=N\S(C)(=O)=O)sc2c1 (centres undefined),96.98%
8,Cc1ccc(N2CCCN(C(=O)c3cc(Cl)c[nH]3)CC2)nn1,-5.212%
9,CCc1ccc2c(c1)C(CCNC(=O)CSC(F)(F)F)C(=O)N2 (centres undefined),2.698%
10,CC(C)Cc1ncc2c(n1)CN(c1nc(N(C)C)nc3c1CCCC3)C2,27.68%
11,COCCN1CC2(CCCN(C(=O)NCc3ccccc3)C2)CCC1=O (centres undefined),-41.75%
12,Cc1cc2nc(C(C)C)cc(NCCc3ccncc3)n2n1,142%
13,CCN(CC)S(=O)(=O)N1CCCC(c2cccc(C(=O)O)c2)C1 (centres undefined),14.6%
14,c1cnnc(N2CCCC2CNc2ncnc3c2CCC3)c1 (centres undefined),2.71%
15,CC(C)N(Cc1nccn1C)C(=O)c1cnc(O)cn1,-3.4%
16,COc1ccc2c(c1)C1(CCN(Cc3ccoc3)CC1)N(C)CC2,-15.48%
17,O=C(CCNc1ncccn1)NCc1csc(Br)c1,22.34%
18,CCN(C(=O)CNC1CCc2ncnn2C1)C1=CCCCC1 (centres undefined),-6.833%
19,Cc1cccc(CNC(=O)c2cccnc2N)c1,165.4%
20,O=C(NCC1CCOC1)c1cc(-c2ccccc2Cl)[nH]n1 (centres undefined),-16.18%
21,Nc1nccc(N2C[C@@H](CN3CCCCC3)[C@@H](CO)C2)n1,106.5%
22,CCc1n[nH]c(C(=O)NCCn2ccnc2C)c1C,12.68%
